High-throughput results (PubChem)
The list is not random: actives were taken first. Their share in the collection is about 0.81%.
AMA1-RON2 inh = qHTS for Inhibitors of AMA1-RON; Towards Development of Antimalarial Drug Lead: Primary Screen; AlphaScreen AMA1-biotinylated RON2 peptide binding; Potency, µM (top dose mostly 58.2 µM), without a hit: at the highest dose activity change, negative = inhibition, most hits filed as inhibitors; actives 0.2% (n = 360,000);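 also: 0% = vehicle wells and -100% = peptide control; nearly all actives have a fitted effect of over 45% in size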
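AMA1 (3D7) with his tag at 25 nM final met compounds first, then biotinylated RON2 peptide at 25 nM; detection used donor plus acceptor beads, 10 µg/mL apiece, read by AlphaScreen after 30 min at room temperature.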
SARS PLP yeast = qHTS of Yeast-based Assay for SARS-CoV PLP; AID 485353, 2010; Potency, µM (titrated, usually from 32.9 µM), for inactives: top-dose activity, positive = growth rescue, most hits filed as activators; actives 0.19% (n = 330,000); S. cerevisiae expressing SARS-CoV PLpro, growth rescue; calls by dose curve; also: 0% is about no effect; nearly all actives have a fitted effect of over 55% in size
LmPK inhibitor = qHTS Assay for Inhibitors of Leishmania Mexicana Pyruvate Kinase (LmPK); Q27686; purified LmPK, Kinase-Glo ATP luminescence, 1 h; Potency, µM (highest dose often 57.5 µM), for the others: at the highest dose activity change, negative = inhibition, usual class: inhibitors; actives 0.37% (n = 290,000); AID 1721, 2009; also: % is scaled to controls: 0 for no effect and ±100 for the full control effect
Target sequence (Q27686 whole entry, looked up): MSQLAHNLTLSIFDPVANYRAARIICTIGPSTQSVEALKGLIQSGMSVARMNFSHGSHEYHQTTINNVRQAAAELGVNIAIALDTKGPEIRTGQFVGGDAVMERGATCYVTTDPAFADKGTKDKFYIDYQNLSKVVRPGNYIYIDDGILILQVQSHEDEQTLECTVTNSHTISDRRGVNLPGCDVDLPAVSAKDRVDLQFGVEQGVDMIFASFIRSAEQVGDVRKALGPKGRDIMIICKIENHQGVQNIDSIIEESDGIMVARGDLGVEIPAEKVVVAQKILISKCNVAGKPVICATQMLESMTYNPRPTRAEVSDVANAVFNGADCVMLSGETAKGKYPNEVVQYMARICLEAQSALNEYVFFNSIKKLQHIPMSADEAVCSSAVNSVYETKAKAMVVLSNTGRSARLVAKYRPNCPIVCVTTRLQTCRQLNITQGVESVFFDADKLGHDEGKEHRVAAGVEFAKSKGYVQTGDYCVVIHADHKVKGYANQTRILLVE
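ATP generated from ADP (0.1 mM) and PEP (0.5 mM) by 0.1 nM LmPK over 1 h at room temperature (pH 7.2 imidazole buffer) was detected by coupled luciferase luminescence. Values were normalized to uninhibited and no-enzyme wells.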
TbPYK inhibitor = qHTS of Trypanosoma Brucei Inhibitors; pyruvate kinase (Trypanosoma brucei), Q57TT1; TbPYK enzyme, Kinase-Glo Plus ATP luminescence, 45 min; Potency, µM (top dose mostly 76.8 µM), inactives show at the top dose activity, negative = inhibition, actives largely listed as inhibitors; actives 0.12% (n = 410,000); also: % is scaled to controls: 0 for no effect and ±100 for the full control effect; nearly all actives have a fitted effect of over 50% in size
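Assay buffer: 50 mM TEA pH 7.2, 100 mM KCl, 10 mM MgCl2, 0.05% BSA, 0.01% Tween-20. Pyruvate kinase from T. brucei plus substrate met compound, then ADP (130 uM final). Luminescence was read post 45 min RT.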
RE007 growth inh = qHTS Assay for Inhibitors of the HIV-1 protein Vpr | S. pombe RE007 Vpr strain, BacTiter-Glo ATP luminescence, 24 h | Potency, µM (doses to about 92.2 µM), for inactives: at the highest dose activity change, negative = less growth, hits mostly inhibitors | actives 0.21% (n = 360,000); active = well fitted falling curve with a large enough effect; inconclusive = small, poorly fitted or top-dose-only effect; inactive = no such curve, though single readings can be large or run the other way; also: % is scaled to controls: 0 for no effect and ±100 for the full control effect; nearly all actives have a fitted effect of over 50% in size
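Fission yeast strain RE007, carrying one chromosomally integrated HIV-1 vpr copy, was seeded at OD 0.01 in PMG+AL medium with 23 nL pinned compound. After 24 h at 30 °C and 99% humidity, viability was read by BacTiter-Glo luminescence.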
The depositor's hits bear a star; ? = inconclusive; · = not tested or not shown; [ ] = dose if it differs, or a comment. Unless noted, calls follow the shape of the dose curve; as a rule, active = well fitted curve in the direction sought with a large enough effect; inconclusive = small, poorly fitted or top-dose-only effect, or another doubt; inactive = no such curve, though single readings can be large; an effect the other way counts as inactive or inconclusive. Potency is read from the fitted curve at half-maximal effect.

SMILES	AMA1-RON2 inh	SARS PLP yeast	LmPK inhibitor	TbPYK inhibitor	RE007 growth inh
C[n+]1c2ccccc2nc2ccc(NCCO)cc21	20µM*	0%	-2%	?	3.5µM*
Cc1cccc(NC(=O)Cn2c(=O)n(Cc3ccc4c(c3)OCO4)c(=O)c3ccccc32)c1	·	·	·	1%	·
C=CCn1c(-c2ccccc2OC)n[nH]c1=S	18%	2%	-19%	?	3%
COc1cc([N+](=O)[O-])cc(/C=N/NC(=O)CC#N)c1O	·	7.1µM*	30%	·	·
COc1cccc(NC(=O)COC(=O)CNC(=O)C2CCCCC2)c1	-1%	1%	·	2%	6%
C=C(CC[C@@H](C)[C@H]1CCC2[C@]1(C)CC[C@]13C[C@@]14CCC(OC(=O)/C=C/c1ccc(O)c(OC)c1)C(C)(C)[C@@H]4CC[C@@]23C)C(C)C (some centres not stated)	·	·	·	-8%	·
O=C1/C(=C\c2cc([N+](=O)[O-])ccc2O)SC(=S)N1Cc1ccc(Cl)cc1	-10%	-8%	1%	-3%	40µM*
Cc1ccc(-n2[nH]c(C)c(C=Nc3cc(C)ccn3)c2=O)cc1	-8%	-20%	-20%	5%	28µM*
O=[N+]([O-])c1cnc(Sc2ccncn2)c([N+](=O)[O-])c1	21%	·	·	?	?
O=C(Oc1ccccc1)c1cc(O)c(O)c(O)c1	40µM*	·	·	?	1%
NC(=O)Nc1cc(-c2cccc(F)c2)sc1C(=O)N[C@H]1CCCNC1	·	·	·	0%	·
Cc1ccc(C(=O)OCn2ncc(Cl)c(Cl)c2=O)cc1	21%	-37%	6%	14%	50µM*
CC(=O)Nc1ccc(S(=O)(=O)N(C)CC(=O)OCC(=O)NNC(=O)c2ccccc2F)cc1	42%	-3%	·	1%	-1%
Cc1cc2nc3ccc(=[N+](C)C)cc-3sc2cc1N	0%	-3%	14µM*	?	?
Cn1c(=O)n(C)c2cc(NC(=O)Cc3ccccc3[N+](=O)[O-])ccc21	0%	-4%	-3%	-4%	3%
Clc1ccc(-c2cn3cc(Br)ccc3n2)cc1Cl	-3%	14%	-13%	-5%	-23%
CCOC(=O)c1ccc(N2C(=O)CC(N3CCCC(C)C3)C2=O)cc1 (configuration not stated)	1%	-36%	2%	0%	3.2µM*
Clc1cccc(-c2nnc(-c3ccccc3)o2)c1	6%	-10%	25µM*	-10%	20µM*
C[C@H](NC(=O)C[C@@H]1C=C[C@@H](NC(=O)CN2CCOCC2)[C@@H](CO)O1)c1ccccc1	1%	·	·	·	9%
CCOC(=O)C1CCCN(C2CC(=O)N(c3cccc(C)c3)C2=O)C1 (configuration not stated)	-4%	-18%	1%	4%	25µM*
O=C(Nc1cccc(Cl)c1)c1cc(N=Nc2ccc([N+](=O)[O-])cc2Cl)ccc1O	-3%	-5%	14µM*	?	-20%
O=C1CC(N2CCCCCC2)C(=O)N1c1ccc2c(c1)OCO2 (configuration not stated)	2%	-23%	-13%	-16%	6.3µM*
CCN(CC)c1ccc(NC(=O)c2ccc3c(c2)c(C)c(C)n3C)cc1	7.9µM*	-8%	-5%	-11%	6%
C[C@]12CC[C@@H]3c4ccc(O)c(O)c4CC[C@H]3[C@@H]1CC[C@@H]2O	?	0%	1µM*	10µM*	5%[18.4 µM]
CC1CN(CCOc2ccc(F)cc2)CC(C)O1 (configuration not stated)	20µM*	-1%	2%	1%	-12%
SMILES	AMA1-RON2 inh	SARS PLP yeast	LmPK inhibitor	TbPYK inhibitor	RE007 growth inh
Cc1nc2nc(-c3ccccc3)cn2nc1C	42%	·	13µM*	-23%	-9%
CCc1nc2ccc(C(=O)Nc3ccc(OC)c(OC)c3)cn2c1N(CCC(C)C)CCN(C)C	-11%	·	·	-4%	-15%
Cc1ccc(-c2nc3ncccc3o2)cc1NC(=O)COc1ccc(C(C)C)cc1	·	·	·	-4%	·
CC1=C(C(N)=O)C(c2ccc(F)cc2)n2nc(-c3ccc(N(C)C)cc3)nc2N1 (configuration not stated)	·	·	·	-2%	·
CN(Cc1cccnc1)Cc1cn(C)nc1-c1ccc(Oc2ccccc2)cc1	8%	1%	4%	5%	-7%
Cc1cc(/C(N)=N/OC(=O)c2ccccc2Cl)no1	6%	-1%	22µM*	?	-16%
CCN(CC)c1ccc(C(NC(=O)C(C)C)c2ccc3cccnc3c2O)cc1 (configuration not stated)	-15%	·	·	-5%	-21%
CCCCCc1cc(=O)oc2c(C(CCN(CC)CC)c3ccc(N(C)C)cc3)c(OC)cc(OC)c12 (configuration not stated)	25µM*	8%	5%	-5%	0%
OC(c1ccc(F)c(F)c1)c1nc(-c2ccc(Cl)cc2)cs1 (configuration not stated)	15%	·	·	4%	-7%[18.4 µM]
Cc1ccccc1NC(=O)Nc1nc(CN)cs1	79%	·	·	-1%	7%
CCOC(=O)c1ccc(N2C(=O)CC(N3CCN(Cc4ccccc4)CC3)C2=O)cc1 (configuration not stated)	0%	-8%	0%	1%	-24%
Clc1ccc(/C=N/N2CCN(Cc3ccccc3Cl)CC2)cc1	13µM*	0%	7%	-2%	?
O=C(O)c1cc(O)c2c(c1)[C@H]([C@H]1c3cc(C(=O)O)cc(O)c3C(=O)c3c(O[C@@H]4OC(CO)C(O)C(O)C4O)cccc31)c1cccc(O[C@@H]3OC(CO)C(O)C(O)C3O)c1C2=O (some centres not stated)	·	·	·	-9%	·
O=C(NCc1ccccc1)C1c2ccccc2OCC(=O)N1Cc1cccnc1 (configuration not stated)	18%	·	·	6%	10%
Cc1cc(-c2nc3ccccc3[nH]2)ccc1N	-20%	-12%	16µM*	-12%	?
COc1ccc(C(=O)Nc2cc(C(=O)c3ccccc3)c(C)oc2=O)cc1	0%	-33%	3%	-24%	11µM*
O=[N+]([O-])c1cc(C=NN2CCCCCC2)ccc1Cl	14µM*	·	·	-3%	-19%
O=C1c2c(O)ccc(O)c2C(=O)c2c(NCCNCCO)ccc(NCCNCCO)c21	10µM*	·	·	?	?
CCOC(=O)CC(=O)CSc1ccc2nnc(-c3ccc(F)cc3)n2n1	3%	5%	3%	1%	-5%
CN(C)c1ccc(N=Nc2ccccc2C(=O)OCC(=O)N(C)C2CCCCC2)cc1	-13%	-14%	-1%	-17%	8%
COc1ccccc1N=c1oc2cc(O)ccc2cc1C(N)=O	4%	-33%	-16%	-3%	8.9µM*
Cc1ccsc1/C=C1\CCc2ccccc2C1=O	1%	-28%	?	?	13µM*
